Source: PubChem
A selection: hits, their analogues and other compounds. The true share with any hit is near 19%.
uPA generation: blocks generation of uPA at the cell surface; cell surface uPA generation assay, qHTS; Potency, µM (series often up to 38.3 µM), without a hit: top-dose activity change, negative = inhibition, hits mostly inhibitors; hit rate 0.31% among 330,000; AID 540303; active means well fitted inhibition curve with a large enough effect; inconclusive means small, poorly fitted or top-dose-only effect; inactive means no such curve, though single readings can be large or run the other way; tested in mouse RAW 264.7 cells; further: potency means the concentration at half of the fitted maximal effect; nearly all actives have a fitted effect of over 55% in size
IL1B secr inh: blocks inflammasome-driven IL-1 beta release; THP-1 LPS/ATP IL-1B secretion, AlphaLISA, 16 h; hits give low values; hit rate 4.7% among 360,000; activity change, % at 57.5 µM; AID 743279; in the data active means activity change below about -50%; inconclusive means mostly about -30% to -49%
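Secreted IL-1B measured by AlphaLISA bead assay after 16 h compound exposure of THP-1 cells; compounds (final up to 57.5 uM) added 1 h before LPS (250 ng/mL) and ATP (1.25 mM) stimulation; lower signal means less secretion.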
TDP1 cell noCPT: qHTS for Inhibitors of human tyrosyl-DNA phosphodiesterase 1 (TDP1): qHTS in cells in absence of CPT. Potency, µM (top dose mostly 46.2 µM), for the others: at the highest dose activity change, negative = growth inhibition, usual class: inhibitors. hit rate 15% among 420,000. DT40 Tdp1-/- hTDP1 cells, no CPT, ATP luminescence, 48 h; further: potency means the concentration at half of the fitted maximal effect; nearly all actives have a fitted effect of over 55% in size
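Compound effects on proliferation are scored in DT40 Tdp1-/-;hTDP1 cells in the absence of CPT. ATP levels (CellTiter-Glo luminescence) are recorded after a ≥48 hr, 37 °C incubation.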
TDP1 cell CPT: DT40-hTDP1 cell growth loss with CPT. chicken DT40 Tdp1-/-;hTDP1 cells + 20 nM CPT, ATP luminescence, 48 h. Potency, µM (series often up to 46.2 µM), without a hit: at the highest dose activity change, negative = growth inhibition, actives largely listed as inhibitors. hit rate 12% among 420,000. AID 686979; further: potency means the concentration at half of the fitted maximal effect; nearly all actives have a fitted effect of over 55% in size
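Cell growth measured by CellTiter-Glo luminescence after a minimum 48 h, 37 C compound exposure with 20 nM CPT in Tdp1-knockout DT40 cells stably expressing hTDP1, seeded 400/well; qHTS titration format.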
HT1080 IDH1KD tx: kills HT-1080 cells with IDH1 knockdown; Potency, µM (top dose mostly 46.1 µM), without a hit: top-dose activity, negative = toxicity, actives largely listed as cytotoxic; HT-1080 IDH1 knockdown viability, ATP luminescence, 48 h; hit rate 2% among 360,000; AID 686971;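 further: potency means the concentration at half of the fitted maximal effect; 0% = DMSO wells and -100% = cell-free medium wells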
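% activity derives from luminescence (CellTiter-Glo), normalised to DMSO and no-cell wells. HT-1080-IDH1KD cells, 750/well, had 48 h compound exposure at 37 °C.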
HT1080NT lethal: kills 2HG-producing HT-1080-NT fibrosarcoma cells; HT-1080-NT fibrosarcoma viability, CellTiter-Glo ATP luminescence, 48 h; Potency, µM (series often up to 46.1 µM), for the others: at the highest dose activity, negative = less viability, most hits filed as cytotoxic; hit rate 1.6% among 360,000; AID 686970;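 further: NT is the 2HG producing partner of a matched IDH1 knockdown line; potency means the concentration at half of the fitted maximal effect; 0% = DMSO-treated cells and -100% = media-only wells without cells; nearly all actives have a fitted effect of over 55% in size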
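Read-out is CellTiter-Glo luminescence after 10 minutes at room temperature, following 48 hours' compound treatment of HT-1080-NT cells (750 cells/well, RPMI, 5% FBS, 37 degrees C).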
* marks the source's active call; other numbers are inactive results; [ ] = another dose, or the depositor's remark. Unless noted, the call rests on the fitted dose curve; in most records, active means well fitted curve in the direction sought with a large enough effect; inconclusive means small, poorly fitted or top-dose-only effect, or another doubt; inactive means no such curve, though single readings can be large; an effect the other way counts as inactive or inconclusive. Unless noted, on the % scale 0 is the no-effect control and ±100 the full control effect.

COc1ccc2nc(NC(=O)c3nc(S(=O)(=O)Cc4ccccc4F)ncc3Cl)sc2c1 was read as TDP1 cell noCPT 1.5µM* and TDP1 cell CPT 0.92µM*.
For c1ccc2c(N3CCOCC3)nc(-c3ccoc3)nc2c1 the results were TDP1 cell noCPT -16% and TDP1 cell CPT inconclusive.
`CCCNC(=S)N1CCC(NC(=O)C2CCCCC2)CC1` gave uPA generation 6%, IL1B secr inh 11, TDP1 cell noCPT inconclusive, TDP1 cell CPT 16µM*, HT1080 IDH1KD tx 1% and HT1080NT lethal 11%.
For CCc1nnc(NC(=O)CSc2nccn2-c2cc(C)cc(C)c2)s1 the results were uPA generation inconclusive, IL1B secr inh -11, TDP1 cell noCPT 16µM*, TDP1 cell CPT 23µM*, HT1080 IDH1KD tx -2% and HT1080NT lethal 14%.
Screening Cn1c(OCc2cccnc2)nc2c1c(=O)n(Cc1ccc(F)cc1)c(=O)n2C returned uPA generation -5%, IL1B secr inh 10, TDP1 cell noCPT 12µM*, TDP1 cell CPT 21µM*, HT1080 IDH1KD tx 1% and HT1080NT lethal 0%.
Screening Cc1nc(N2CCC3(CC2)OCCO3)c2nnn(Cc3ccccc3F)c2n1 returned uPA generation -2%, IL1B secr inh -60*, TDP1 cell noCPT inconclusive, TDP1 cell CPT inconclusive, HT1080 IDH1KD tx -17% and HT1080NT lethal -2%.
`CCOC(=O)N1CCC(NC(=O)c2cnn(-c3cccc(F)c3)c2-n2cccc2)CC1` gave TDP1 cell noCPT 18µM* and TDP1 cell CPT inconclusive.
`Cn1cc(CN2CCC(n3nccc3NC(=O)c3ccccc3Cl)CC2)cn1` gave uPA generation 0%, IL1B secr inh 1, TDP1 cell noCPT -5%, TDP1 cell CPT -2%, HT1080 IDH1KD tx 16% and HT1080NT lethal 14%.
`NC(=NCCc1ccc(Cl)cc1)NS(=O)(=O)c1ccccc1` gave uPA generation -1%, IL1B secr inh 1, TDP1 cell noCPT -24%, TDP1 cell CPT inconclusive, HT1080 IDH1KD tx -12% and HT1080NT lethal 1%.
Screening CNC(=S)N1N=C(c2ccc(C)cc2)CC1c1ccc(Br)cc1 (configuration not stated) returned IL1B secr inh inconclusive, TDP1 cell noCPT 7.3µM*, TDP1 cell CPT 10µM*, HT1080 IDH1KD tx inconclusive and HT1080NT lethal -5%.
Screening COC(=O)N1CCC2(CCCN(c3ncccn3)C2)CC1 returned TDP1 cell noCPT -13% and TDP1 cell CPT 6%.
`CCN(C(=O)Cn1c(=O)oc2cc(Cl)ccc21)c1cccc(C(F)(F)F)c1` gave TDP1 cell noCPT -25% and TDP1 cell CPT inconclusive.
For O=C(C1CCCN(c2ncnc3c2nc2n3CCCCC2)C1)N1CCN(c2cccc(Cl)c2)CC1 (configuration not stated) the results were uPA generation -12%, IL1B secr inh inconclusive, TDP1 cell noCPT 18µM*, TDP1 cell CPT 23µM*, HT1080 IDH1KD tx inconclusive and HT1080NT lethal inconclusive.
`CN(C(=O)Cn1cnc2onc(-c3ccc(F)cc3)c2c1=O)c1ccccc1Cl` gave TDP1 cell noCPT inconclusive and TDP1 cell CPT 21µM*.
`Cc1ccc2nc(-c3ccc(NC(=S)NC4CC(C)(C)NC(C)(C)C4)cc3)sc2c1` gave uPA generation -8%, IL1B secr inh -97*, TDP1 cell noCPT 6.5µM*, TDP1 cell CPT 3.7µM*, HT1080 IDH1KD tx inconclusive and HT1080NT lethal 23µM*.
Screening CCSc1nc2ccccc2c(=O)n1Cc1ccc(F)cc1 returned uPA generation 3%, IL1B secr inh 2, TDP1 cell noCPT -27%, TDP1 cell CPT 0%, HT1080 IDH1KD tx -21% and HT1080NT lethal 1%.
Cc1cc(=O)oc2cc(OCC(=O)NC3CCCCC3)ccc12 was read as IL1B secr inh -2, TDP1 cell noCPT -19%, TDP1 cell CPT 13%, HT1080 IDH1KD tx 13% and HT1080NT lethal 20%.
`CCCC(=O)N1CCC1(C)C(=O)NS(=O)(=O)c1ccccc1Cl` (configuration not stated) gave IL1B secr inh 0, TDP1 cell noCPT 1%, TDP1 cell CPT -13%, HT1080 IDH1KD tx 5% and HT1080NT lethal 15%.
CCc1ccc(NC(=O)C(=O)NCC2CCCN2S(=O)(=O)c2cccs2)cc1 (configuration not stated) was read as uPA generation -2%, IL1B secr inh -14, TDP1 cell noCPT 15µM*, TDP1 cell CPT 18µM*, HT1080 IDH1KD tx -9% and HT1080NT lethal -2%.
Cc1sc2c(c1C)c(=O)n(-c1ccccc1)c(=O)n2CC(=O)c1ccc(Cl)cc1 was read as TDP1 cell noCPT 16µM* and TDP1 cell CPT inconclusive.
`O=C1CSC(c2cccnc2)N1c1cccc(Cl)c1` (configuration not stated) gave uPA generation 3%, IL1B secr inh 7, TDP1 cell noCPT -13%, TDP1 cell CPT 1%, HT1080 IDH1KD tx 0% and HT1080NT lethal 3%.
Screening O=C(CNC(=O)c1cccc(Cl)c1)NCCCSc1ccccc1 returned uPA generation -1%, IL1B secr inh 1, TDP1 cell noCPT 23µM*, TDP1 cell CPT inconclusive, HT1080 IDH1KD tx 3% and HT1080NT lethal 2%.
Screening CCCSc1nsc(NC(=O)CC)n1 returned uPA generation -2%, IL1B secr inh -17, TDP1 cell noCPT inconclusive, TDP1 cell CPT -13%, HT1080 IDH1KD tx -4% and HT1080NT lethal 9%.
For COc1cc(CNCc2cc3ccc(F)cc3nc2N2CCOCC2)cc(OC)c1OC the results were TDP1 cell noCPT -23% and TDP1 cell CPT -10%[9.04 µM].
COc1ccc(-n2c(=O)c(C)nc3cncnc32)cc1 was read as TDP1 cell noCPT -8% and TDP1 cell CPT 11%.
`CCOc1ccc(-c2cc(NC(=O)Nc3ccc(Cl)cc3)c(C(=O)OC)s2)cc1` gave TDP1 cell noCPT 21µM* and TDP1 cell CPT inconclusive.
CC(C)C[C@H](N)c1nnc(SCC(=O)Nc2ccc(Br)cc2)o1 was read as uPA generation -1%, IL1B secr inh 4, TDP1 cell noCPT -1%, TDP1 cell CPT -5%, HT1080 IDH1KD tx -20% and HT1080NT lethal -27%.
